# Laboratory results published in the supplement of paper PMC4466140.
# Target: CaNbp2
# Assay: SPOT peptide array binding signal intensity (averaged, normalized) (arbitrary units (background-subtracted, floor 0; scale differs between SH3 domains)); higher = stronger binding of the SH3 domain to the peptide
# Summary of the method: (§1)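 GST-SH3 fusions from four yeast species, purified on glutathione Sepharose, were incubated at 10 μg/ml overnight at 4°C on membranes of synthetic 15-mer peptides in which cysteines were replaced with serines. Binding signal is the normalized, background-subtracted spot intensity averaged over replicates, in domain-specific arbitrary units.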
row,Binder,SPOT peptide array binding signal intensity
1,VTHRLRISIPGITGR,882

# Target: CaRvs167
# Assay: as above
# Summary of the method: as §1
row,Binder,SPOT peptide array binding signal intensity
1,VTHRLRISIPGITGR,640

# Target: CaRvs167-3
# Assay: as above
# Summary of the method: as §1
row,Binder,SPOT peptide array binding signal intensity
1,VTHRLRISIPGITGR,2060

# Target: CaSho1
# Assay: as above
# Summary of the method: as §1
row,Binder,SPOT peptide array binding signal intensity
1,VTHRLRISIPGITGR,1000

# Target: CaSla1-D1-D2
# Assay: as above
# Summary of the method: as §1
row,Binder,SPOT peptide array binding signal intensity
1,VTHRLRISIPGITGR,16

# Target: CaSla1-D3
# Assay: as above
# Summary of the method: as §1
row,Binder,SPOT peptide array binding signal intensity
1,VTHRLRISIPGITGR,252

# Target: ScAbp1
# Assay: as above
# Summary of the method: as §1
row,Binder,SPOT peptide array binding signal intensity
1,VTHRLRISIPGITGR,9

# Target: ScBbc1
# Assay: as above
# Summary of the method: as §1
row,Binder,SPOT peptide array binding signal intensity
1,VTHRLRISIPGITGR,16.2

# Target: ScBem1-D1
# Assay: as above
# Summary of the method: as §1
row,Binder,SPOT peptide array binding signal intensity
1,VTHRLRISIPGITGR,33.5

# Target: ScBzz1-D1
# Assay: as above
# Summary of the method: as §1
row,Binder,SPOT peptide array binding signal intensity
1,VTHRLRISIPGITGR,44.5

# Target: ScBzz1-D2
# Assay: as above
# Summary of the method: as §1
row,Binder,SPOT peptide array binding signal intensity
1,VTHRLRISIPGITGR,374

# Target: ScCyk3
# Assay: as above
# Summary of the method: as §1
row,Binder,SPOT peptide array binding signal intensity
1,VTHRLRISIPGITGR,82

# Target: ScFus1
# Assay: as above
# Summary of the method: as §1
row,Binder,SPOT peptide array binding signal intensity
1,VTHRLRISIPGITGR,1730

# Target: ScHof1
# Assay: as above
# Summary of the method: as §1
row,Binder,SPOT peptide array binding signal intensity
1,VTHRLRISIPGITGR,1

# Target: ScHse1
# Assay: as above
# Summary of the method: as §1
row,Binder,SPOT peptide array binding signal intensity
1,VTHRLRISIPGITGR,1450

# Target: ScLsb1
# Assay: as above
# Summary of the method: as §1
row,Binder,SPOT peptide array binding signal intensity
1,VTHRLRISIPGITGR,65

# Target: ScLsb2
# Assay: as above
# Summary of the method: as §1
row,Binder,SPOT peptide array binding signal intensity
1,VTHRLRISIPGITGR,25

# Target: ScLsb3
# Assay: as above
# Summary of the method: as §1
row,Binder,SPOT peptide array binding signal intensity
1,VTHRLRISIPGITGR,327

# Target: ScLsb4
# Assay: as above
# Summary of the method: as §1
row,Binder,SPOT peptide array binding signal intensity
1,VTHRLRISIPGITGR,42

# Target: ScMyo3
# Assay: as above
# Summary of the method: as §1
row,Binder,SPOT peptide array binding signal intensity
1,VTHRLRISIPGITGR,≤ 0

# Target: ScMyo5
# Assay: as above
# Summary of the method: as §1
row,Binder,SPOT peptide array binding signal intensity
1,VTHRLRISIPGITGR,1.75

# Target: ScNbp2
# Assay: as above
# Summary of the method: as §1
row,Binder,SPOT peptide array binding signal intensity
1,VTHRLRISIPGITGR,295

# Target: ScPex13
# Assay: as above
# Summary of the method: as §1
row,Binder,SPOT peptide array binding signal intensity
1,VTHRLRISIPGITGR,7.5

# Target: ScRvs167
# Assay: as above
# Summary of the method: as §1
row,Binder,SPOT peptide array binding signal intensity
1,VTHRLRISIPGITGR,45.2

# Target: ScSho1
# Assay: as above
# Summary of the method: as §1
row,Binder,SPOT peptide array binding signal intensity
1,VTHRLRISIPGITGR,946

# Target: ScSla1-D1-D2
# Assay: as above
# Summary of the method: as §1
row,Binder,SPOT peptide array binding signal intensity
1,VTHRLRISIPGITGR,159

# Target: ScSla1-D3
# Assay: as above
# Summary of the method: as §1
row,Binder,SPOT peptide array binding signal intensity
1,VTHRLRISIPGITGR,46

# Target: SpAbp1-D1
# Assay: as above
# Summary of the method: as §1
row,Binder,SPOT peptide array binding signal intensity
1,VTHRLRISIPGITGR,95.5

# Target: SpBbc1
# Assay: as above
# Summary of the method: as §1
row,Binder,SPOT peptide array binding signal intensity
1,VTHRLRISIPGITGR,32.8

# Target: SpBzz1-D1
# Assay: as above
# Summary of the method: as §1
row,Binder,SPOT peptide array binding signal intensity
1,VTHRLRISIPGITGR,396

# Target: SpBzz1-D2
# Assay: as above
# Summary of the method: as §1
row,Binder,SPOT peptide array binding signal intensity
1,VTHRLRISIPGITGR,≤ 0

# Target: SpCyk3
# Assay: as above
# Summary of the method: as §1
row,Binder,SPOT peptide array binding signal intensity
1,VTHRLRISIPGITGR,9

# Target: SpHof1
# Assay: as above
# Summary of the method: as §1
row,Binder,SPOT peptide array binding signal intensity
1,VTHRLRISIPGITGR,353

# Target: SpHof1-2
# Assay: as above
# Summary of the method: as §1
row,Binder,SPOT peptide array binding signal intensity
1,VTHRLRISIPGITGR,71

# Target: SpHof1-3
# Assay: as above
# Summary of the method: as §1
row,Binder,SPOT peptide array binding signal intensity
1,VTHRLRISIPGITGR,594

# Target: SpHse1
# Assay: as above
# Summary of the method: as §1
row,Binder,SPOT peptide array binding signal intensity
1,VTHRLRISIPGITGR,526

# Target: SpLsb1
# Assay: as above
# Summary of the method: as §1
row,Binder,SPOT peptide array binding signal intensity
1,VTHRLRISIPGITGR,8.25

# Target: SpLsb4
# Assay: as above
# Summary of the method: as §1
row,Binder,SPOT peptide array binding signal intensity
1,VTHRLRISIPGITGR,42

# Target: SpMyo1
# Assay: as above
# Summary of the method: as §1
row,Binder,SPOT peptide array binding signal intensity
1,VTHRLRISIPGITGR,1

# Target: SpNbp2
# Assay: as above
# Summary of the method: as §1
row,Binder,SPOT peptide array binding signal intensity
1,VTHRLRISIPGITGR,1510

# Target: SpPex13
# Assay: as above
# Summary of the method: as §1
row,Binder,SPOT peptide array binding signal intensity
1,VTHRLRISIPGITGR,17

# Target: SpRvs167
# Assay: as above
# Summary of the method: as §1
row,Binder,SPOT peptide array binding signal intensity
1,VTHRLRISIPGITGR,68.8

# Target: SpSla1-D1-D2
# Assay: as above
# Summary of the method: as §1
row,Binder,SPOT peptide array binding signal intensity
1,VTHRLRISIPGITGR,≤ 0

# Target: SpSla1-D3
# Assay: as above
# Summary of the method: as §1
row,Binder,SPOT peptide array binding signal intensity
1,VTHRLRISIPGITGR,10
